Measurements reported in PubChem BioAssay (NCATS).
Values joined by “and” are separate entries in the source; they are usually repeats but may differ in a detail not shown here. Equal entries are not always repeated. Inconclusive results are not listed. A call without a number means that no potency is given here. Active and inactive are the calls of the source. Calls come from the whole dose curve; as a rule, active = well fitted curve in the direction sought with a large enough effect; inconclusive = small, poorly fitted or top-dose-only effect, or another doubt; inactive = no such curve, though single readings can be large; an effect the other way counts as inactive or inconclusive.

Tests used:
[1] = Primary qHTS for inhibitors of nuclear receptor binding SET domain protein 2 (NSD2) in an isogenic RCH-ACV NSD2 p.E1099K mutant (9B) (AID 1645876)
[2] = Primary qHTS for inhibitors of nuclear receptor binding SET domain protein 2 (NSD2) in an RCH-ACV wild type WT cells (2C) (AID 1645877)
Note: nearly all actives have a fitted effect of over 70% in size.
Potency is the fitted concentration of half-maximal effect.

| Structure (SMILES) | Potency [1] | Potency [2] |
| --- | --- | --- |
| CN(C)c1ccc2nc3ccc(=[N+](C)C)cc-3sc2c1 | 1.32 µM (active) and 2.37 µM (active) | 1.32 µM (active) and 2.37 µM (active) |
| Cc1cc(C2CCCCC2)n(O)c(=O)c1 | 5.8 µM (active) and 266 nM (active) and 7.42 µM (active) | 3.26 µM (active) and 266 nM (active) and 4.68 µM (active) |
| CC1Cc2ccccc2N1NC(=O)c1ccc(Cl)c(S(N)(=O)=O)c1 (stereo not given) | inactive | inactive |
| COc1ccc(C2(C#N)CCC(C(=O)O)CC2)cc1OC1CCCC1 (stereo not given) | inactive | inactive |
| C[C@@H](N)C1CCC(C(=O)Nc2ccncc2)CC1 (stereo not given in full) | inactive | inactive |
| Cc1nc2n(c(=O)c1CCN1CCC(c3noc4cc(F)ccc34)CC1)CCCC2 | inactive | inactive |
| Cc1ncc([N+](=O)[O-])n1CC(C)O (stereo not given) | inactive | inactive |
| CS(=O)(=O)OCCCCOS(C)(=O)=O | inactive | inactive |
| O=C(O)c1cc(=O)c2c(OCC(O)COc3cccc4oc(C(=O)O)cc(=O)c34)cccc2o1 | inactive | inactive |
| Cc1nccn1CC1CCc2c(c3ccccc3n2C)C1=O (stereo not given) | inactive | inactive |
| CCCc1cc(=O)[nH]c(=S)[nH]1 | inactive | inactive |
| Cc1cc(=O)oc2cc(O)ccc12 | inactive | inactive |
| CC(C)c1ccc2oc3nc(N)c(C(=O)O)cc3c(=O)c2c1 | inactive | inactive |
| CCOC(=O)C1=C(O)C(=O)N(Cc2ccccc2)C1 | inactive | inactive |
| COc1ccccc1N1CCN(CCN(C(=O)C2CCCCC2)c2ccccn2)CC1 | inactive | inactive |
